GPR151 ag = activators of human GPR151. Q8TDV0. PathHunter beta-arrestin GPR151 cells, luminescence. activation, % at 11.2 µM. 650,000 compounds, 1% hits. AID 1508602; in the data active means activation above about 4.9%;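 further: 0% = median of compound wells and 100% = cells with positive control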
FBW7 activator = activators of human E3 ligase FBW7; Q969H0; AlphaScreen FBW7–phospho-cyclin E peptide binding, activator screen; normalized activity (activation), % at 26.1 µM; 650,000 compounds, 0.13% hits; in the data active means normalized activity above about 1.9%;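 further: purified mutant Fbw7 with reduced substrate affinity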
TEAD-YAP block = TEAD-YAP interaction inhibition | HEK-TIYL cells, TEAD-Gal4/YAP UAS-luciferase luminescence | inhibition, % at 9.12 µM | 640,000 compounds, 1.4% hits; in the data active means inhibition above about 32%;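 further: 0% = median of test compound wells and 100% = reference inhibitor wells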
MITF primary = human MITF inhibition, primary screen; AlphaScreen MITF homodimerization, bead proximity signal; AID 1259374; O75030; inhibition, % at 2.6 µM; 650,000 compounds, 0.91% hits; in the data active means inhibition above about 50%;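 further: 0% = vehicle wells with protein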
Target sequence (O75030 whole entry, looked up): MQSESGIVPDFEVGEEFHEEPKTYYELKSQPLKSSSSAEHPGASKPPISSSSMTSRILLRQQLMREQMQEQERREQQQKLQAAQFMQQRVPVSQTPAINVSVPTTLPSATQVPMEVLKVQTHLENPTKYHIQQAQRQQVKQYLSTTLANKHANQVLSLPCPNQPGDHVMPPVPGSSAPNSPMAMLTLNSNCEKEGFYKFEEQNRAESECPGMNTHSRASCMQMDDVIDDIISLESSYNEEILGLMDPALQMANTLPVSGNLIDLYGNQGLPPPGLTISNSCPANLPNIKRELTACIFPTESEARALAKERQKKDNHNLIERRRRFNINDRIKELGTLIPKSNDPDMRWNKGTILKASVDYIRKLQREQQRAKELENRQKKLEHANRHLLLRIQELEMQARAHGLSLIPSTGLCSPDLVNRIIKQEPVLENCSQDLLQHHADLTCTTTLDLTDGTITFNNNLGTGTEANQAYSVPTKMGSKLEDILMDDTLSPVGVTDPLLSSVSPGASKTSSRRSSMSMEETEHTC
GPR151 confirm = confirmation of human GPR151 activators | shares compounds with GPR151 ag | GPR151 PathHunter beta-arrestin cells, luminescence, 90 min; % of EA-reagent control over plate median | activation, % at 11.2 µM | 6,700 tested, under 10 active | AID 1508609;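 active means mean percent activation across replicates above the confirmation screen cutoff of 4.91%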
GPR119 ag = GPR119 activation, counter-screen for GPR151 activators. activation, % at 11.2 µM. shares compounds with GPR151 ag. 6,700 compounds, 0.3% hits. GPR119 PathHunter beta-arrestin cells, luminescence, 90 min; 0 = compound-well median, 100 = enzyme-acceptor control;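 active means mean percent activation in the counterscreen above 29.09%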;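 further: counterscreen on off-target GPR119 to flag nonselective hits from the GPR151 activator screen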
An asterisk follows results filed as active; x = no result shown; ! = a repeat was not active. Shown are actives, neighbours in structure and some others; about 3.5% of the full set was active somewhere.

SMILES	GPR151 ag	FBW7 activator	TEAD-YAP block	MITF primary	GPR151 confirm	GPR119 ag
CCCOc1cc2oc(=O)cc(C)c2cc1Cl	5.4*	0	-10	8	0	-5
Cc1ccc(NC2OC(CO)C(O)C(O)C2O)cc1NC1OC(CO)C(O)C(O)C1O (stereo not given)	1	0	-2	-1	x	x
O=C(NC1CC2CCCC(C1)N2CC(=O)N1CCCc2ccccc21)C1CCCCC1 (stereo not given)	8.7*	0	7	15	0	6
O=C(O)c1cccc(-c2cnc3ccc(NCc4ccco4)nn23)c1	-1	0	5	-10	x	x
CC(=O)N1CCc2cc(Br)cc(S(=O)(=O)N3CCCCC3)c21	1	0	-4	15	x	x
Cc1cc(C(=O)N=c2sc3cc4c(cc3n2C)OCCO4)n(C)n1	-2	0	-15	7	x	x
COc1ccc(CCn2c(=S)[nH]c3cc(C(=O)N4CCC(C(N)=O)CC4)ccc3c2=O)cc1OC	6.1*	0	-3	14	-2	-4
Cc1ccc2c(c1)N(CC(=O)Nc1ccc(Cl)cc1)C(=O)C(C)O2 (stereo not given)	22*	0	8	-8	1	6
N#Cc1ccccc1CN1CCC(Oc2cccc(-c3cccnc3)c2)CC1	5.2*	0	8	1	-1	7
Cc1ccc(NC(=O)NC2(C(=O)NCc3ccncc3)CCCCC2)cc1	5.4*	0	-12	-11	-1	2
Cc1nc2c(C(=O)N3CCCC3)cnn2c(C)c1Cc1cccc(Cl)c1	5.5*	0	-14	15	1	14
COc1ccccc1NC(=O)N1CCC(c2nc(-c3cccc(C(F)(F)F)c3)no2)CC1	11*	0	-4	5	0	-10
CCOC(=O)N1CCC(NC(=O)c2ccc(CSCc3c(F)cccc3Cl)o2)CC1	5.3*	0	1	-17	-2	4
COc1ccc(-n2nc3ccc(NC(=O)c4ncn[nH]4)cc3n2)cc1Cl	5.0*	0	0	9	0	-2
Cc1cccc(N2CCN(S(=O)(=O)c3ccc4c(c3)C(C)(C)C(=O)N4C)CC2)c1C	0	0	5	32	x	x
CCN(c1ccccc1C)S(=O)(=O)c1nnc(NC(=O)c2ccccc2)s1	0	0	6	9	x	x
CCOC(=O)c1sc2nc(C)nc(N3CCOCC3)c2c1C	1	0	-20	3	x	x
O=C(/C=C/c1c(F)cccc1Cl)NCCN1CCOCC1	6.2*	0	-3	-5	-1	-12
CCC(NS(=O)(=O)c1ccc(OC)cc1)C(=O)NCCCN1CCOCC1 (stereo not given)	2	0	8	-4	x	x
CC(=O)N1CCN(Cc2ccccc2Br)CC1	7.9*	0	-3	7	1	1
CCSc1nc2c(c(=O)[nH]c(=O)n2C)n1CCCc1ccccc1	1	0	0	5	x	x
CCCN(CCC)C(=O)c1ccc2c(c1)C(=O)N(CCC1=CCCCC1)C2=O	0	0	4	-31	x	x
O=C1CCC(CCC(=O)N2Cc3ccccc3OC(c3ccccc3)C2)=NN1 (stereo not given)	9.9*	0	-10	-3	0	5
COc1c(Cl)cc(Cl)cc1C(=O)Nc1ccc(-c2nn3c(C)nnc3s2)cc1	5.0*	1	2	2	0	4
Cc1cc2oc(C(=O)Nc3cccnc3)c(C)c2cc1C	0	0	-29	7	x	x
SMILES	GPR151 ag	FBW7 activator	TEAD-YAP block	MITF primary	GPR151 confirm	GPR119 ag
CC1CCN(c2ncnc(N)c2[N+](=O)[O-])CC1	3	0	28	18	x	x
COC(=O)CSc1nnc(CNC(=O)Cc2ccccc2)n1-c1ccc(OC)cc1	1	0	4	2	x	x
CC(=O)N1CCCN(S(=O)(=O)c2cccc3cnccc23)CC1	5.4*	-1	-5	3	0	5
C=CCSc1nc2c(c(=O)[nH]1)C(c1ccc(C)o1)C1=C(CCCC1=O)N2 (stereo not given)	6.3*	0	2	13	0	-6
CCOc1ccc(C=Nc2ccc(C(C)=O)cc2)c(O)c1	5.6*	0	-32	5	-1	-13
CCCNC(=O)c1ccc2nc(N3CCN(Cc4ccc5c(c4)OCO5)CC3)sc2c1	-1	0	-2	13	x	x
CC(=O)N1CCc2cc(Br)cc(S(=O)(=O)N3CCC(O)(c4cccc(C(F)(F)F)c4)CC3)c21	4.9*	0	2	-2	-1	11
COc1cccc(C(=O)CN2C(=O)C(C)Oc3ccccc32)c1 (stereo not given)	-1	0	-12	11	x	x
CC(=O)Nc1sc(C)c(C)c1C(=O)OCc1cc(=O)oc2ccc3ccccc3c12	-1	1	-4	11	x	x
CCOC(=O)C1=C(C)N=c2s/c(=C\c3ccco3)c(=O)n2C1c1cccs1 (stereo not given)	7.5*	0	6	16	1	1
O=Cc1cccc(-c2ccc(NCCN3CCOCC3)nc2)c1	5.2*	-1	-58	14	0	-1
COC(=O)c1ccc(-n2nnnc2SCC(=O)N2CCOCC2)cc1	4.9*	0	-5	3	1	21
CCCC(=O)Nc1ccc(C(=O)N2CCN(c3cccc(Cl)c3)CC2)cc1	6.3*	0	-8	12	-1	6
Cn1c(=O)c2c(nc(NCCO)n2Cc2ccc(Br)cc2)n(C)c1=O	5.5*	0	21	6	1	4
CC(C)N(CCNc1cc(Nc2ccc(C(F)(F)F)cc2)ncn1)C(C)C	2	0	-5	5	x	x
CCCOc1ccc([N+](=O)[O-])cc1C=C1C(=O)NC(=S)NC1=O	5.1*	0	6	0	0	-3
Fc1ccc(N=c2oc3ccccc3cc2-c2nc3ccccc3[nH]2)cc1	-4	0	-40	2	x	x
CC(C)Oc1ccc(/C=C2/SC(N3CCOCC3)=NC2=O)cc1	7.0*	0	-17	17	1	11
CCOc1ccc(-c2cccc(NC(=O)COc3ccc(C(=O)c4ccccc4)cc3)c2)nn1	7.3*	0	5	21	-1	-1
Oc1ccccc1-c1cc(-c2ccccc2)no1	-4	0	-21	-3	x	x
O=[N+]([O-])c1c(Oc2ccc(Cl)cc2)ccc2nsnc12	5.3*	0	-5	12	0	-7
Cc1nc(C)n(-c2ccc(Nc3nccc(-c4cc(F)cc(-c5cn[nH]c5)c4)n3)cc2)n1	1	0	-4	7	x	x
O=C(Nc1ccccc1)N[C@H]1C[C@H]2C(=O)N3CCC[C@@H]3C(=O)N2C1	10*	1	-15	15	2	19
CCOC(=O)c1ccc2c(c1)C1C=CCC1C(c1ccc(Cl)cc1)N2 (stereo not given)	-1	0	10	12	x	x
CC(=O)c1ccc(C(=O)Nc2nccs2)cc1	-2	0	19	23	x	x
COc1ccc(-n2ncc3c(Nc4ccc(F)cc4)ncnc32)cc1	4	0	-2	0	x	x
CCOc1ccc2nc(NC3=NC(C)(C)CC(C)=N3)nc(C)c2c1	-1	0	28	-1	x	x

Assay outcomes from PubChem BioAssay.
